# From article PMC7862700, “An all-to-all approach to the identification of sequence-specific readers for epigenetic DNA modifications on cytosine”
# Legend:
# Assay in all cases: DAPPL (digital affinity profiling via proximity ligation, sequencing); 10 mM Tris-HCl pH 7.5, 50 mM NaCl, 1 mM DTT, 4% glycerol, room temperature, 30 min; GST-TFs on glutathione beads, 16-mer random dsDNA library, 0.1% formaldehyde crosslink after washing; high values mean tight binding
# FEV = molecular target: T1, FEV (Homo sapiens, UniProt Q99581 1-238); settings: protein: recombinant; tags: N-terminal GST; dsDNA, one strand shown
# T1 sequence: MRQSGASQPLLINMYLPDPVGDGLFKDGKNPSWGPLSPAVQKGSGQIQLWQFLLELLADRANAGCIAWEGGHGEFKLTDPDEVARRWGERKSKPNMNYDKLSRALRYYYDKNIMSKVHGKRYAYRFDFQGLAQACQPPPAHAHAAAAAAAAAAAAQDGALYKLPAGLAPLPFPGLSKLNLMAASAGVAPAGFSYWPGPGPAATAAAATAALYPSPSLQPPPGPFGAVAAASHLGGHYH
# Summary of the method: (§1)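 The binding signal reported is, for every hexamer, its read frequency for a factor over its read frequency for the tag-only sample. Reads came from pools of yeast-expressed, GST-fused human transcription factors on glutathione beads, barcoded with DNA and mixed with that sample, which were incubated with 200 nmole of a random double-stranded 16-mer DNA library in Tris/NaCl/DTT/glycerol buffer at room temperature for 30 min. After washing, the pools were crosslinked with 0.1% formaldehyde, proximity-ligated with BsaI/T4 ligase for 1 h at 37 °C, PCR-amplified and sequenced on an Illumina NextSeq500.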
# ETV5 = ETV5 (Homo sapiens, UniProt P41161 1-510); settings: protein: recombinant; tags: N-terminal GST; dsDNA, one strand shown
# Summary of the method: as §1
# HSF1 = HSF1 (Homo sapiens, UniProt Q00613 1-529); settings: protein: recombinant; tags: N-terminal GST; chain copies: 3; dsDNA, one strand shown
# Summary of the method: as §1
# SPIC = molecular target: T2, SPIC (Homo sapiens, UniProt Q8N5J4 1-248); settings: protein: recombinant; tags: N-terminal GST; dsDNA, one strand shown
# T2 sequence: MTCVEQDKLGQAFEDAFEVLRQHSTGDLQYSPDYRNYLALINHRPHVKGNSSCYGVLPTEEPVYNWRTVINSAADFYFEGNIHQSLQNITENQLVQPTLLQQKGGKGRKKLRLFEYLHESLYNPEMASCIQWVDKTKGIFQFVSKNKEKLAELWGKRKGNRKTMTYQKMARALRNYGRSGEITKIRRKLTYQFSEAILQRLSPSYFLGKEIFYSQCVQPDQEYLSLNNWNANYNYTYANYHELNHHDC
# Summary of the method: as §1
# ELF4 = ELF4 (Homo sapiens, UniProt Q99607 1-663); settings: protein: recombinant; tags: N-terminal GST; dsDNA, one strand shown
# Summary of the method: as §1
# ETV2 = molecular target: T3, ETV2 (Homo sapiens, UniProt O00321 1-342); settings: protein: recombinant; tags: N-terminal GST; dsDNA, one strand shown
# T3 sequence: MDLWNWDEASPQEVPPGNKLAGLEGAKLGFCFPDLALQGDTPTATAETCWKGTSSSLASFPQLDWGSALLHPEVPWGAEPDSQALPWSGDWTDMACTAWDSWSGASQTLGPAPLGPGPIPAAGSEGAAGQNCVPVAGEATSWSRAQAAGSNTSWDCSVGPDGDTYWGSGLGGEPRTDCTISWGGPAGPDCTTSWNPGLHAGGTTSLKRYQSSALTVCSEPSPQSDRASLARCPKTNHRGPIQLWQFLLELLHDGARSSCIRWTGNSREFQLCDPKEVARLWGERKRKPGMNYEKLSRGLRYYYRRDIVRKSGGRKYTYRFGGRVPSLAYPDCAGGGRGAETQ
# Summary of the method: as §1
# ELF3 = molecular target: T4, ELF3 (Homo sapiens, UniProt P78545 1-371); settings: protein: recombinant; tags: N-terminal GST; dsDNA, one strand shown
# T4 sequence: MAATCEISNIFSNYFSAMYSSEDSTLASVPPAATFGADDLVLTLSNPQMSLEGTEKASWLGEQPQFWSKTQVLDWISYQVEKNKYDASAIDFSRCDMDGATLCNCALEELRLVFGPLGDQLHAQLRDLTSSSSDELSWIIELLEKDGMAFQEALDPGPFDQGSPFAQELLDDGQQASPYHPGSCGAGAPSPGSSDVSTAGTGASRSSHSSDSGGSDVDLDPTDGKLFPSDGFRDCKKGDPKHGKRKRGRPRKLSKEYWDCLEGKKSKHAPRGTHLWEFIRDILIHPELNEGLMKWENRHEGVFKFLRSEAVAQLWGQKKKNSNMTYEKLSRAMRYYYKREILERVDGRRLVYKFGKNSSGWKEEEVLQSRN
# Summary of the method: as §1
# CRX = CRX (Homo sapiens, UniProt O43186 1-299); settings: protein: recombinant; tags: N-terminal GST; dsDNA, one strand shown
# Summary of the method: as §1
# ETV1 = ETV1 (Homo sapiens, UniProt P50549 1-477); settings: protein: recombinant; tags: N-terminal GST; dsDNA, one strand shown
# Summary of the method: as §1
# ERF = molecular target: T5, ERF (Homo sapiens, UniProt P50548 1-548); settings: protein: recombinant; tags: N-terminal GST; dsDNA, one strand shown
# T5 sequence: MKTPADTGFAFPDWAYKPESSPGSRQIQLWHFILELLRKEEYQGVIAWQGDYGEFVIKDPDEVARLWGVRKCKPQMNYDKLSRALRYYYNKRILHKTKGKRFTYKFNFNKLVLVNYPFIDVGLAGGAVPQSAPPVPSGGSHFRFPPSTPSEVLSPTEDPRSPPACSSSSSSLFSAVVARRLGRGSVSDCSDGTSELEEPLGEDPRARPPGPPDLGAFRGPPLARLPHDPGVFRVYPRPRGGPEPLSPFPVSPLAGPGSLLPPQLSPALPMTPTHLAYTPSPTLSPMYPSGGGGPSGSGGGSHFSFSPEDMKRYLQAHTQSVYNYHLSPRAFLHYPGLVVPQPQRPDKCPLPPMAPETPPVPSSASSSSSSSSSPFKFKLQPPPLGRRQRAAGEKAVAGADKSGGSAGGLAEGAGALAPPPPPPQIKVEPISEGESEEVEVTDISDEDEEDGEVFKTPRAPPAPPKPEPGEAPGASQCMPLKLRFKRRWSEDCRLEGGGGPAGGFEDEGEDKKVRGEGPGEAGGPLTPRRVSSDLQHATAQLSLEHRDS
# Summary of the method: as §1
# ETV3L = molecular target: T6, ETV3L (Homo sapiens, UniProt Q6ZN32 1-361); settings: protein: recombinant; tags: N-terminal GST; dsDNA, one strand shown
# T6 sequence: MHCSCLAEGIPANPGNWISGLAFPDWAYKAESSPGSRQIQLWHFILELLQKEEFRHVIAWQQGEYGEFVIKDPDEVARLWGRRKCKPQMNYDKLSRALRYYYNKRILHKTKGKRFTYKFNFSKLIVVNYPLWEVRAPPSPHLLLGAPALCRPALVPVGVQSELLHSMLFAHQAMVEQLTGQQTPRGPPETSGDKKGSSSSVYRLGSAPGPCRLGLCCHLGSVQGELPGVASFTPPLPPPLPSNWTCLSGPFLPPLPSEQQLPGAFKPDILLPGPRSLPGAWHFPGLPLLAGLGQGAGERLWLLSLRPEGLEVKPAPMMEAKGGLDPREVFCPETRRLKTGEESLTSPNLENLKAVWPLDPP
# Summary of the method: as §1
# ETS2 = molecular target: T7, ETS2 (Homo sapiens, UniProt P15036 1-469); settings: protein: recombinant; tags: N-terminal GST; dsDNA, one strand shown
# T7 sequence: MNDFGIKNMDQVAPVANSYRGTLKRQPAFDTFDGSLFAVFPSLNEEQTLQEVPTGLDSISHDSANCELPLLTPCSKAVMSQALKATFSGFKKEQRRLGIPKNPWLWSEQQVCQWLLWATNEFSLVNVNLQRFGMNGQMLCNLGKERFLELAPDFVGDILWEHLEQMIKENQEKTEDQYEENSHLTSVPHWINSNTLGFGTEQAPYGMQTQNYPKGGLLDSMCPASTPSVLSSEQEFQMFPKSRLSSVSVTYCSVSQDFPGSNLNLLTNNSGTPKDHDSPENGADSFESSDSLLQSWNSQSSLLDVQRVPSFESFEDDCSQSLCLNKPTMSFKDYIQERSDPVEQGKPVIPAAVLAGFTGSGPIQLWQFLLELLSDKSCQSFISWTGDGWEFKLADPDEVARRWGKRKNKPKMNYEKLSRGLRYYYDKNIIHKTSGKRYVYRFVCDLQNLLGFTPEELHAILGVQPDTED
# Summary of the method: as §1
# SPDEF = molecular target: T8, SPDEF (Homo sapiens, UniProt O95238 1-335); settings: protein: recombinant; tags: N-terminal GST; dsDNA, one strand shown
# T8 sequence: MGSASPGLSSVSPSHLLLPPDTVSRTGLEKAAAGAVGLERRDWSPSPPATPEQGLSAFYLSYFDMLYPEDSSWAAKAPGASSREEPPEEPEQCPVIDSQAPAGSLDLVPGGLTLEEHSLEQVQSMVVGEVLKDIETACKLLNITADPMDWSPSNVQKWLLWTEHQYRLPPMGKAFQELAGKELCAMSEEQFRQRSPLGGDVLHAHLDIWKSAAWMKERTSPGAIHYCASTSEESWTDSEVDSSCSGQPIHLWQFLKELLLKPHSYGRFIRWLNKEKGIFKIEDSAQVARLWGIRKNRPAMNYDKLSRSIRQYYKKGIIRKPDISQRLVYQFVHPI
# Summary of the method: as §1
# ETV7 = molecular target: T9, ETV7 (Homo sapiens, UniProt Q9Y603 1-341); settings: protein: recombinant; tags: N-terminal GST; dsDNA, one strand shown
# T9 sequence: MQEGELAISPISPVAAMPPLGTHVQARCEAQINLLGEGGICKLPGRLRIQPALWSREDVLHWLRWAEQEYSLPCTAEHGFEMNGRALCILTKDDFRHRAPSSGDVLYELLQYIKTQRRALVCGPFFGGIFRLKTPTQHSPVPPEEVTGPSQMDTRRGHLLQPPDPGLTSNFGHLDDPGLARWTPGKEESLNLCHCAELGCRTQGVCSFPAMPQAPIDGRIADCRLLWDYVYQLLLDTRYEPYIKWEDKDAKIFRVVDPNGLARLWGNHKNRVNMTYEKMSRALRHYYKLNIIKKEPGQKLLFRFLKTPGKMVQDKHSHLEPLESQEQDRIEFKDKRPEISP
# Summary of the method: as §1
# ETV3 = molecular target: T10, ETV3 (Homo sapiens, UniProt P41162-2 1-143); settings: protein: recombinant; tags: N-terminal GST; dsDNA, one strand shown
# T10 sequence: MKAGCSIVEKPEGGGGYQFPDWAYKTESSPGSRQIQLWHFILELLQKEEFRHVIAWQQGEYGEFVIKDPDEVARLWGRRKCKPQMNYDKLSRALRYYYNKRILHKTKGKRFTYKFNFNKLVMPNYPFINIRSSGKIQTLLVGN
# Summary of the method: as §1
# ETV6 = ETV6 (Homo sapiens, UniProt P41212 1-452); settings: protein: recombinant; tags: N-terminal GST; dsDNA, one strand shown
# Summary of the method: as §1
# Chain of HSF1 (Q00613 whole entry): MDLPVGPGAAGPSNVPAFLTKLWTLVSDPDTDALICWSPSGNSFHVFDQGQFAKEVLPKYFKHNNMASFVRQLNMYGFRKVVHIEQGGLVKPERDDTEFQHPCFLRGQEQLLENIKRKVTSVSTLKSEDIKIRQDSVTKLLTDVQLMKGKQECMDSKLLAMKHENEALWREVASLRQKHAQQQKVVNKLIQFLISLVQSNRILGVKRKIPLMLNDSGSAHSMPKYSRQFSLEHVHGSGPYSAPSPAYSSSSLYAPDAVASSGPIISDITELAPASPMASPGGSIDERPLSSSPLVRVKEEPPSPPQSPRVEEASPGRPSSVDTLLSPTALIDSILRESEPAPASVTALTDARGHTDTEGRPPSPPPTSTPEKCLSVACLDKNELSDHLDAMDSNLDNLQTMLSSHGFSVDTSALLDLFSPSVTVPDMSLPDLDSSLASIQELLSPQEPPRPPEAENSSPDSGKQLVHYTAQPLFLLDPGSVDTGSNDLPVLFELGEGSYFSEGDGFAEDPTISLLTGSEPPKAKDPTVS
# Chain of ELF4 (Q99607 whole entry): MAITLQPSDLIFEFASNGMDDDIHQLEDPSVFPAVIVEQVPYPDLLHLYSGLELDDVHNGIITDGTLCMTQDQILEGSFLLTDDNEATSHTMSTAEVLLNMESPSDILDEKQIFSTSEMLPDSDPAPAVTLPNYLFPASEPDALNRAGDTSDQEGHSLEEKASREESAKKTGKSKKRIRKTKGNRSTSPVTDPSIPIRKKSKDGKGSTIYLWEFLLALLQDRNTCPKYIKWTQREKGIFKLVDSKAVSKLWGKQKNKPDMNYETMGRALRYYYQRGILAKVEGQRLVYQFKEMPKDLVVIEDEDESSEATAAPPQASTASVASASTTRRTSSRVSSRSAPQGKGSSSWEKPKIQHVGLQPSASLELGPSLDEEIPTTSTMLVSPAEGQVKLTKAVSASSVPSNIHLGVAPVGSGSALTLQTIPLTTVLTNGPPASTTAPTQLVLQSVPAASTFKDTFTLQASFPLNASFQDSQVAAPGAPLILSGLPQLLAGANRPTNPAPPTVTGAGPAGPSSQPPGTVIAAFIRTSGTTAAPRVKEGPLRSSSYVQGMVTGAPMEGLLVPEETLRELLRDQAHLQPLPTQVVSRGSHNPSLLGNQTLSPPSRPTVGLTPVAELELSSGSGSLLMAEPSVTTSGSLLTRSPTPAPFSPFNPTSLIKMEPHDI
# Chain of ETV5 (P41161 whole entry): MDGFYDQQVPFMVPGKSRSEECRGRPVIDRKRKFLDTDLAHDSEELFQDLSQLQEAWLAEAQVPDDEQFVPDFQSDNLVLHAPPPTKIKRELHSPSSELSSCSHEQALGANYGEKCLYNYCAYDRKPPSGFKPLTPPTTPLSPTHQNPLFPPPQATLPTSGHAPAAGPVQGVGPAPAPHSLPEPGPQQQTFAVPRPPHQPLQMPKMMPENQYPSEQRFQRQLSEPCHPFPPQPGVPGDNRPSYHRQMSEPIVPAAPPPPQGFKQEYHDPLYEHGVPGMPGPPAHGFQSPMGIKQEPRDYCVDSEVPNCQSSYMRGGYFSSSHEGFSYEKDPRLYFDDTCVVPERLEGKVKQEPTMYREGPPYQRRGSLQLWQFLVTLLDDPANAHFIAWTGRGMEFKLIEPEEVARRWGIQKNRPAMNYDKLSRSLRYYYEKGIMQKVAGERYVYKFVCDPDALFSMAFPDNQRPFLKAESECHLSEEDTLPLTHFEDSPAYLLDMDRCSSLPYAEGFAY
# Chain of ETV6 (P41212 whole entry): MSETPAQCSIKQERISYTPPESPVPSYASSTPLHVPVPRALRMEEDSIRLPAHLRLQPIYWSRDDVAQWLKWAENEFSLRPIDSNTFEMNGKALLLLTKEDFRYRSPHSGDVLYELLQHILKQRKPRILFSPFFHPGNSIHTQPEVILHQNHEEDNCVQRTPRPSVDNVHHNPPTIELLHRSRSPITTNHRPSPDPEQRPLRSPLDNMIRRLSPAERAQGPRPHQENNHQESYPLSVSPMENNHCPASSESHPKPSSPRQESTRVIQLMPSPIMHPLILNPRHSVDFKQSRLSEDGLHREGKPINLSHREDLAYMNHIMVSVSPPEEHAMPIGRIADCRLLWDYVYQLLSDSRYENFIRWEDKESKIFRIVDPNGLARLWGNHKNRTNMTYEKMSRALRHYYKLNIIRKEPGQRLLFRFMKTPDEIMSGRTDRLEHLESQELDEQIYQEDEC
# Chain of ETV1 (P50549 whole entry): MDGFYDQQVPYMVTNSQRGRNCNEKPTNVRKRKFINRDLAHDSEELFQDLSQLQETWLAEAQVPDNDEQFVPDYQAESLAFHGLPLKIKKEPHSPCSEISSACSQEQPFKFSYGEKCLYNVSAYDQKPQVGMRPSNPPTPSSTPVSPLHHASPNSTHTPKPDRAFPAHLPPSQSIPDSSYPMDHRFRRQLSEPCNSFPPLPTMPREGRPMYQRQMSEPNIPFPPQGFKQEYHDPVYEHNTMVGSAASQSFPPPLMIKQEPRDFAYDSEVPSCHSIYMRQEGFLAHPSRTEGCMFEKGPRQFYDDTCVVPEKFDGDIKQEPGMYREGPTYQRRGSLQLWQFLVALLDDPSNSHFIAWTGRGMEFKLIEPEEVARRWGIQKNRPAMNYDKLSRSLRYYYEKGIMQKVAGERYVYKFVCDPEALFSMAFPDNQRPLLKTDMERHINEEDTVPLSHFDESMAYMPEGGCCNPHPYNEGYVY
# Chain of CRX (O43186 whole entry): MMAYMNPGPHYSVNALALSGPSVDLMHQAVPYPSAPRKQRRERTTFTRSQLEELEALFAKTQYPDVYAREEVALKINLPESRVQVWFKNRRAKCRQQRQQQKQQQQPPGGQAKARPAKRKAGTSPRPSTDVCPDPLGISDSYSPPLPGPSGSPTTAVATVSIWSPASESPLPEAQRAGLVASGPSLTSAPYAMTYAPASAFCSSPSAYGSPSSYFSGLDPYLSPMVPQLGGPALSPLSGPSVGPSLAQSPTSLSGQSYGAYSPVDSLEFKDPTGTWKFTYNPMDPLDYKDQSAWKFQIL
sequence,measurement,setting,value
ATCAAT,binding signal,FEV,"1.05 fold enrichment (6-mer frequency, TF over GST control)"
same,binding signal,ETV5,"1.1 fold enrichment (6-mer frequency, TF over GST control)"
same,binding signal,HSF1,"1.14 fold enrichment (6-mer frequency, TF over GST control)"
same,binding signal,SPIC,"1.06 fold enrichment (6-mer frequency, TF over GST control)"
same,binding signal,ELF4,"1.1 fold enrichment (6-mer frequency, TF over GST control)"
same,binding signal,ETV2,"1.16 fold enrichment (6-mer frequency, TF over GST control)"
same,binding signal,ELF3,"1.12 fold enrichment (6-mer frequency, TF over GST control)"
same,binding signal,CRX,"1.32 fold enrichment (6-mer frequency, TF over GST control)"
same,binding signal,ETV1,"1.06 fold enrichment (6-mer frequency, TF over GST control)"
same,binding signal,ERF,"1.15 fold enrichment (6-mer frequency, TF over GST control)"
same,binding signal,ETV3L,"1.03 fold enrichment (6-mer frequency, TF over GST control)"
same,binding signal,ETS2,"1.05 fold enrichment (6-mer frequency, TF over GST control)"
same,binding signal,SPDEF,"1.03 fold enrichment (6-mer frequency, TF over GST control)"
same,binding signal,ETV7,"1.12 fold enrichment (6-mer frequency, TF over GST control)"
same,binding signal,ETV3,"1.14 fold enrichment (6-mer frequency, TF over GST control)"
same,binding signal,ETV6,"1.07 fold enrichment (6-mer frequency, TF over GST control)"
